High-throughput results as filed in PubChem BioAssay.
Rows were chosen to be rich in hits. Some 2.6% of all compounds tested hit in one or more screens of this group.
Cruzain Triton: inhibitors of Trypanosoma cruzi cruzain with detergent; P25779; purified cruzain, Z-FR-AMC fluorescence, 0.01% Triton; Potency, µM, without a hit: max response, negative = inhibition, most hits filed as inhibitors; actives 0.43% (n = 200,000); AID 1478;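 note: plate controls were neutral wells for no effect and buffer without enzyme for full effect; nearly all actives have a fitted effect of over 40% in size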
Target sequence (P25779 123-467 limits assumed): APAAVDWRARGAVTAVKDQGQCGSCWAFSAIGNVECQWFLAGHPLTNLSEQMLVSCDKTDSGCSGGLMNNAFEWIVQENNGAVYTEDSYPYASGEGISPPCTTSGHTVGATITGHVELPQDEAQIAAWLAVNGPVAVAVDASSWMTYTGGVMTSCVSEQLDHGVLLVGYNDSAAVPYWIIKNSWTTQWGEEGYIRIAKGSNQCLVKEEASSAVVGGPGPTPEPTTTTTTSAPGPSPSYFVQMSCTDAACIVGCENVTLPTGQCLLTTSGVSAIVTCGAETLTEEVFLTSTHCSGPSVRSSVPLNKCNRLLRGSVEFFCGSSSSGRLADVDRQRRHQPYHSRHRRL
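Cysteine protease activity tested under reducing, mildly acidic conditions (100 mM sodium acetate pH 5.5, 5 mM DTT) plus 0.01% Triton X-100. Cruzain 1.5 nM; substrate Z-FR-AMC 2 uM; 15 min compound preincubation at room temperature.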
Cruzain noTriton: inhibitors of Trypanosoma cruzi cruzain without detergent | P25779 | purified cruzain, Z-FR-AMC fluorescence, no detergent | Potency, µM, for the others: max response, negative = inhibition, hits mostly inhibitors | actives 2.3% (n = 200,000) | AID 1476;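 note: plate controls were enzyme without inhibitor for no effect and buffer without enzyme for full effect; nearly all actives have a fitted effect of over 40% in size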
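Purified cruzain at 1.5 nM, pre-incubated 15 min with compound at room temperature in 100 mM sodium acetate pH 5.5, 5 mM DTT, 0.00005% Triton X-100. Reaction started with 2 uM Z-FR-AMC; AMC fluorescence increase over 60 s gives rate.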
Numbers without * were called inactive. Calls come from the whole dose curve; as a rule, active = well fitted curve in the direction sought with a large enough effect; inconclusive = small, poorly fitted or top-dose-only effect, or another doubt; inactive = no such curve, though single readings can be large; an effect the other way counts as inactive or inconclusive. Potency is the fitted concentration of half-maximal effect.

How did O=C(Nc1ccccc1N1CCCC1)c1ccc(Br)o1 do in these assays?
Cruzain Triton: -4%; Cruzain noTriton: -6%

What do the screens show for `Cc1ccc2nc(-c3ccc(SCC(=O)Nc4ccc5c(c4)OCCO5)nc3)[nH]c2c1`?
Cruzain Triton: -6%; Cruzain noTriton: -8%

What do the screens show for `Cc1ccc(-c2nnn(CC(=O)N3CCN(c4nc5ccccc5s4)CC3)n2)cc1`?
Cruzain Triton: 12%; Cruzain noTriton: 10µM*

How did CCOC(=O)c1sc(NC(=O)CSc2nncs2)c(C(=O)OCC)c1C do in these assays?
Cruzain Triton: -9%; Cruzain noTriton: inconclusive

What do the screens show for `CCc1ccc(OCCCSc2nc(-c3ccc(C(C)(C)C)cc3)nc3cc(=O)[nH]n23)cc1`?
Cruzain Triton: -6%; Cruzain noTriton: 6.3µM*

How did CNC(=O)c1cc2cccc(OC)c2oc1=O do in these assays?
Cruzain Triton: -3%; Cruzain noTriton: -7%

Results for Cc1c(C(=O)N/N=C/c2ccccc2)[nH]c2ccc(Cl)cc12 ?
Cruzain Triton: -7%; Cruzain noTriton: -2%

How did COc1ccc(NC(=O)CSCc2cc(=O)c3cc(C)ccc3[nH]2)cc1 do in these assays?
Cruzain Triton: 1%; Cruzain noTriton: 5%

Results for Cc1ccc(/C=C2/SC(=S)N(CC(=O)Nc3ncc(Cc4ccc(C)cc4)s3)C2=O)cc1 ?
Cruzain Triton: -4%; Cruzain noTriton: 4µM*

How did Cc1ccc(NC(=O)COC(=O)CNC(=O)c2ccc(Br)cc2)c(C)c1 do in these assays?
Cruzain Triton: 14µM*; Cruzain noTriton: 16µM*

What do the screens show for `CCOC(=O)c1ccc(NS(=O)(=O)c2ccc3[nH]c4c(c3c2)CCCCC4)cc1`?
Cruzain Triton: -4%; Cruzain noTriton: inconclusive

Results for Cc1ccc2ncnc(NCCCN3CCOCC3)c2c1 ?
Cruzain Triton: -1%; Cruzain noTriton: 8%

How did COc1ccc(C(=O)NCC(c2cccnc2)N2CCc3ccccc3C2)cc1 (configuration not stated) do in these assays?
Cruzain Triton: -1%; Cruzain noTriton: -8%

How did O=C(NC(=S)Nc1ccc(N2CCCCC2)cc1)c1ccc2c(c1)OCCO2 do in these assays?
Cruzain Triton: -4%; Cruzain noTriton: 25µM*

What do the screens show for `COc1ccc(S(=O)(=O)c2c(Nc3ccc(F)cc3)sc(C(=O)c3ccc(C)cc3C)c2N)cc1`?
Cruzain Triton: -1%; Cruzain noTriton: 5µM*

How did O=C(O)C(Cc1ccccc1)N1C(=O)/C(=C/c2ccccc2)SC1=S (configuration not stated) do in these assays?
Cruzain Triton: -13%; Cruzain noTriton: 0%

What do the screens show for `Cc1c(Cl)cccc1NC(=O)C1CCCN(c2nnc(-n3c(C)ccc3C)s2)C1` (configuration not stated)?
Cruzain Triton: -6%; Cruzain noTriton: -11%

How did COc1ccc(Oc2ncc3nc(C)c(=O)n(C[C@H]4CCCO4)c3n2)cc1 do in these assays?
Cruzain Triton: -6%; Cruzain noTriton: -6%

Results for Cc1ccc(NC(=O)Cn2cnc3sc(C(=O)O)c(C)c3c2=O)cc1Cl ?
Cruzain Triton: 0.0063µM*; Cruzain noTriton: 6%

How did Cc1ccc(O)c(C(=O)c2cnc3onc(-c4ccc(F)cc4)c3c2)c1 do in these assays?
Cruzain Triton: -4%; Cruzain noTriton: 13µM*

Results for Cc1ccc(NC(=O)C(=O)NCc2ccc(Cl)cc2)cc1 ?
Cruzain Triton: -1%; Cruzain noTriton: inconclusive

What do the screens show for `CCC(=O)Nc1cc(-c2cn3cccnc3n2)ccc1OC`?
Cruzain Triton: -6%; Cruzain noTriton: -5%

How did CC1CCC(C(=O)NC(C(=O)OCC(=O)c2ccc(Br)cc2)C(C)C)CC1 (configuration not stated) do in these assays?
Cruzain Triton: 14µM*; Cruzain noTriton: -23%

What do the screens show for `Cc1cc(C(=O)O)ccc1[C@H](N)C(=O)O`?
Cruzain Triton: -4%; Cruzain noTriton: -1%

How did CC(=O)N1CCN(c2nc(-c3ccco3)c3c(c2C#N)CC(C)(C)SC3)CC1 do in these assays?
Cruzain Triton: -21%; Cruzain noTriton: inconclusive

Results for CCOP(=O)(OCC)C(Nc1ccccc1)c1ccc2c(c1)OCO2 (configuration not stated) ?
Cruzain Triton: 0%; Cruzain noTriton: 13µM*

What do the screens show for `COc1ccc2c(c1)c1nnc(SCC(=O)N3C(C)CCCC3C)nc1n2C` (configuration not stated)?
Cruzain Triton: 18µM*; Cruzain noTriton: -17%

Results for COc1ccc(/C=C/C(=O)NCC(=O)N/N=C/c2cc(Br)ccc2OCc2ccccc2)cc1 ?
Cruzain Triton: 3%; Cruzain noTriton: 6.3µM*

How did CC(=O)NCC(=O)OCC(=O)c1ccccc1 do in these assays?
Cruzain Triton: 7%; Cruzain noTriton: -4%

Results for Cc1cc(C)cc(OCCSc2nc(-c3cccs3)nc3cc(=O)[nH]n23)c1 ?
Cruzain Triton: 0%; Cruzain noTriton: 6%

Results for Cc1ccsc1-c1nc(C(N)=O)c2[nH]c(=O)n(-c3ccc(Cl)cc3)c2n1 ?
Cruzain Triton: 0%; Cruzain noTriton: 10µM*

Results for CS(=O)(=O)N1CCN(c2ccc(NC(=O)CSc3ccc(Cl)cc3)cc2)CC1 ?
Cruzain Triton: 6%; Cruzain noTriton: 4µM*

Results for Cc1ccc(S(=O)(=O)N/N=C\c2cccnc2)cc1 ?
Cruzain Triton: 3%; Cruzain noTriton: -1%

Results for COc1cccc(CNC(=O)c2ccc3c(c2)nc2n3CCCCC2)c1OC ?
Cruzain Triton: 0%; Cruzain noTriton: -11%

How did O=C1CN(C(=O)CSc2nc3ccccc3n2CCc2ccccc2)c2ccccc2N1 do in these assays?
Cruzain Triton: -24%; Cruzain noTriton: -22%

What do the screens show for `COc1c(Cl)cc(Cl)cc1/C=C/C(=O)c1ccc(NC(=O)c2cccs2)cc1`?
Cruzain Triton: -3%; Cruzain noTriton: 32µM*

What do the screens show for `CC(=O)c1ccc(NC(=O)C2CCC(CNS(=O)(=O)c3ccc(Br)s3)CC2)cc1` (configuration not stated)?
Cruzain Triton: -4%; Cruzain noTriton: 1%

How did O=[N+]([O-])c1ccc(Nc2ccccc2)cc1 do in these assays?
Cruzain Triton: -10%; Cruzain noTriton: -11%

How did O=C(/C=C/c1cccs1)c1ccc(Br)cc1 do in these assays?
Cruzain Triton: -5%; Cruzain noTriton: -4%

What do the screens show for `CC(=O)Cc1nsc(NC(=O)c2ccc(-c3cccc(C(F)(F)F)c3)o2)n1`?
Cruzain Triton: 4%; Cruzain noTriton: 3%

Results for CSCC[C@H](NC(=O)OCc1ccccc1)C(=O)O ?
Cruzain Triton: -2%; Cruzain noTriton: -1%

How did O=C(COC(=O)/C=C/c1cccc(C(F)(F)F)c1)Nc1cccc2ccccc12 do in these assays?
Cruzain Triton: 3%; Cruzain noTriton: inconclusive

How did COc1cc2c(cc1NC(=S)NC(=O)/C=C/c1ccc(OC)c(OC)c1)oc1ccccc12 do in these assays?
Cruzain Triton: -3%; Cruzain noTriton: -25%
